For twelve molecules, Potency and outcome results are on record in PubChem BioAssay (Tox21).

Where “and” joins values, the source holds several entries; their conditions need not be identical. Equal values may be shown once. Calls of active or inactive are those of the source. Unless noted, calls follow the shape of the dose curve; as a rule, active = well fitted curve in the direction sought with a large enough effect in the repeat runs; inconclusive = weak or mixed curves; inactive = no such curve, though single readings can be large; an effect the other way counts as inactive or inconclusive.

A short description of test [1]: qHTS assay to identify small molecule antagonists of the glucocorticoid receptor (GR) signaling pathway - cell viability counter screen (AID 720693). Also: nearly all actives have a fitted effect of over 55% in size. Also: potency is read from the fitted curve at half-maximal effect. For orientation: In qHTS, concentration-response curves come from the screen itself.
A short description of test [2]: qHTS assay for identifying genotoxic compounds that show differential cytotoxicity against isogenic chicken DT40 cell lines with known DNA damage response pathways - wild type cell line (AID 743012). Also: nearly all actives have a fitted effect of over 60% in size. Also: potency is read from the fitted curve at half-maximal effect. In outline: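 Endpoint: CellTiter-Glo luminescence, 30 min RT. Cells: wild type DT40, 300/well. Exposure: compounds in DMSO, 40 h, 37 C/5% CO2, after ~0.5 h pre-incubation.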

The nature of test [3]: qHTS assay for identifying genotoxic compounds that show differential cytotoxicity against isogenic chicken DT40 cell lines with known DNA damage response pathways - Rev3 mutant cell line (AID 743014). Also: nearly all actives have a fitted effect of over 55% in size. Also: potency is read from the fitted curve at half-maximal effect.
The nature of test [4]: qHTS assay for identifying genotoxic compounds that show differential cytotoxicity against isogenic chicken DT40 cell lines with known DNA damage response pathways - Rad54/Ku70 mutant cell line (AID 743015). Also: nearly all actives have a fitted effect of over 60% in size. Also: potency is read from the fitted curve at half-maximal effect.
A short description of test [5]: qHTS assay to identify small molecule antagonists of the androgen receptor (AR) signaling pathway - cell viability counter screen (AID 743033; also: nearly all actives have a fitted effect of over 45% in size; also: potency is read from the fitted curve at half-maximal effect).
Test [6] can be described thus: qHTS assay to identify small molecule antagonists of the androgen receptor (AR) signaling pathway using the MDA cell line - cell viability counter screen (AID 743041; also: nearly all actives have a fitted effect of over 45% in size; also: potency is read from the fitted curve at half-maximal effect). In outline: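 Compound exposure lasted 16 h at 37C in MDA-kb2 AR-luc cells stimulated with R1881. Protease-based CellTiter-Fluor reagent was applied for the final 30 min and fluorescence measured.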

The nature of test [7]: qHTS assay to identify small molecule antagonists of the thyroid receptor (TR) signaling pathway - cell viability counter screen (AID 743064). Also: nearly all actives have a fitted effect of over 50% in size. Also: potency is read from the fitted curve at half-maximal effect. In outline: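 In-well cytotoxicity read by CellTiter-Fluor (30 min, 37 C) following 23.5 h exposure of GH3 cells bearing a TRE-luciferase sensor. Compounds were added alongside 1 nM (final) T3 to drive TR transactivation.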
Test [8] is described as follows: qHTS assay to identify small molecule antagonists of the thyroid receptor (TR) signaling pathway (AID 743065). Also: nearly all actives have a fitted effect of over 55% in size. Also: potency is read from the fitted curve at half-maximal effect. In outline:
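GH3.TRE-Luc rat pituitary cells (two TREs driving luciferase) were dosed with compound, then stimulated with 1 nM T3 (final) for 23.5 h at 37 C. ONE-Glo luminescence was the read-out, with CellTiter-Fluor fluorescence as the cytotoxicity counter-screen.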

The test system of test [9] is thyroid hormone receptor (rat, GH3 cells). Nature of the test: qHTS assay to identify small molecule agonists of the thyroid receptor (TR) signaling pathway (AID 743066; calls by dose curve).
Test [10] is described as follows: qHTS assay to identify small molecule antagonists of the estrogen receptor alpha (ER-alpha) signaling pathway - cell viability counter screen (AID 743074; calls by dose curve; also: nearly all actives have a fitted effect of over 45% in size; also: potency is read from the fitted curve at half-maximal effect).
Test [11] concerns the target Androgen receptor (Homo sapiens) (UniProt P10275). The test is described as follows: qHTS assay to identify small molecule agonists of the androgen receptor (AR) signaling pathway (AID 743036; active = well fitted activation curve with a large enough effect in the signal ratio in the repeat runs, with a control signal flat, not every such curve was filed as active; inconclusive = weak or mixed curves, or effect the other way; inactive = no such curve, though single readings can be large or run the other way; the % refers to the signal ratio). In outline: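 Activation was read as beta-lactamase FRET signal from LiveBLAzer B/G substrate, added for 2 h at room temperature. Before that, GeneBLAzer AR-UAS-bla GripTite (HEK293) cells had 16 h compound exposure at 37C.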

Test [12] shares this target. Nature of the test: qHTS assay to identify small molecule agonists of the androgen receptor (AR) signaling pathway using the MDA cell line (AID 743040; also: nearly all actives have a fitted effect of over 20% in size). In outline: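 Testing was done with the MDA-kb2 AR-luc line, a human breast carcinoma stably transfected with MMTV-luciferase containing AR and GR response elements. Cells were exposed 16 h at 37C before ONE-Glo luminescence detection.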

Test [13] shares this target. The test is described as follows: qHTS assay to identify small molecule antagonists of the androgen receptor (AR) signaling pathway using the MDA cell line (AID 743042; also: nearly all actives have a fitted effect of over 55% in size; also: potency is read from the fitted curve at half-maximal effect). In outline: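 MDA-kb2 breast carcinoma cells carrying MMTV-luciferase (AR/GR responsive) were co-treated with compounds and the agonist R1881 for 16 h at 37C. Inhibition read as ONE-Glo luminescence; CellTiter-Fluor fluorescence measured in parallel for cytotoxicity.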

In test [14] the target is Estrogen receptor (Homo sapiens) (UniProt P03372). Nature of the test: qHTS assay to identify small molecule antagonists of the estrogen receptor alpha (ER-alpha) signaling pathway (AID 743069; active = well fitted curve in the direction sought with a large enough effect in the signal ratio in the repeat runs, not every such curve was filed as active; inconclusive = weak or mixed curves, or effect the other way; inactive = no such curve, though single readings can be large or run the other way; the % refers to the signal ratio; also: potency is read from the fitted curve at half-maximal effect). In outline:
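In this cell-based reporter format, GripTite HEK293 cells harbouring ER-alpha-UAS-bla were grown overnight with 2% charcoal-stripped FBS, dosed with DMSO-dissolved compounds, then challenged with 17beta-estradiol. After 18 hr at 37C, beta-lactamase activity was detected by FRET fluorescence.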

The target is the same in test [15]. The test is described as follows: qHTS assay to identify small molecule agonists of the estrogen receptor alpha (ER-alpha) signaling pathway (AID 743075; calls by dose curve; also: potency is read from the fitted curve at half-maximal effect).
For test [16] the target is unchanged. Nature of the test: qHTS assay to identify small molecule agonists of the estrogen receptor alpha (ER-alpha) signaling pathway using the BG1 cell line (AID 743079). Also: nearly all actives have a fitted effect of over 20% in size.
Test [17] deals with Aromatase (Homo sapiens) (UniProt P11511). The test is described as follows: qHTS assay to identify aromatase inhibitors (AID 743083). Also: nearly all actives have a fitted effect of over 55% in size. Also: potency is read from the fitted curve at half-maximal effect.
Chain of Aromatase (Homo sapiens) (P11511 whole entry, looked up): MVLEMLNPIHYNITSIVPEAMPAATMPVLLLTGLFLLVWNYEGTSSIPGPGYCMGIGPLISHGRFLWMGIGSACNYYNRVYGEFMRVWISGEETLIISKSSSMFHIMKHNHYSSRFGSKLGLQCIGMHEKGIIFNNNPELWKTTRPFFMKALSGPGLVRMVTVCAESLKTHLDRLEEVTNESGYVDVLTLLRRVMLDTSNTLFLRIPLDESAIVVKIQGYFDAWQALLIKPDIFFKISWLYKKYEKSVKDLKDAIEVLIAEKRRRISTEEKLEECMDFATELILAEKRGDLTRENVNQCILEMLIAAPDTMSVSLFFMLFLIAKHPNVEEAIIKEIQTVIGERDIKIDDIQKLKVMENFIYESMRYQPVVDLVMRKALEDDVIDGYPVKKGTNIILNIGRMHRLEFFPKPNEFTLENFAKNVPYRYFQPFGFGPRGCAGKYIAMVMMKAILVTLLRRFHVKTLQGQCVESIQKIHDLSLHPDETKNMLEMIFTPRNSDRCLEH
Test [18] in a line: qHTS assay to identify small molecule antagonists of the estrogen receptor alpha (ER-alpha) signaling pathway using the BG1 cell line (AID 743080; calls by dose curve;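 also: BG1 cells stimulated with 17beta-estradiol alongside compound; nearly all actives have a fitted effect of over 25% in size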; also: potency is read from the fitted curve at half-maximal effect). In outline: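 Luminescence from a 4×ERE-luciferase reporter in BG1-Luc-4E2 cells served as read-out. Cells, pre-cultured 5 days in stripped-serum phenol-red-free medium, were exposed to compound with 17beta-estradiol co-stimulation for 21.5 h at 37 C.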

Test [19] is described as follows: qHTS assay to identify aromatase inhibitors - cell viability counter screen (AID 743084). Also: potency is read from the fitted curve at half-maximal effect.
Test [20] is described as follows: qHTS assay to identify small molecule antagonists of the estrogen receptor alpha (ER-alpha) signaling pathway using the BG1 cell line - cell viability counter screen (AID 743081).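 Also: compound given together with 17beta-estradiol as the ER stimulus; nearly all actives have a fitted effect of over 45% in size.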 Also: potency is read from the fitted curve at half-maximal effect.
% is scaled to controls: 0 for no effect and ±100 for the full control effect.

Chain of Estrogen receptor (Homo sapiens) (P03372 whole entry, looked up): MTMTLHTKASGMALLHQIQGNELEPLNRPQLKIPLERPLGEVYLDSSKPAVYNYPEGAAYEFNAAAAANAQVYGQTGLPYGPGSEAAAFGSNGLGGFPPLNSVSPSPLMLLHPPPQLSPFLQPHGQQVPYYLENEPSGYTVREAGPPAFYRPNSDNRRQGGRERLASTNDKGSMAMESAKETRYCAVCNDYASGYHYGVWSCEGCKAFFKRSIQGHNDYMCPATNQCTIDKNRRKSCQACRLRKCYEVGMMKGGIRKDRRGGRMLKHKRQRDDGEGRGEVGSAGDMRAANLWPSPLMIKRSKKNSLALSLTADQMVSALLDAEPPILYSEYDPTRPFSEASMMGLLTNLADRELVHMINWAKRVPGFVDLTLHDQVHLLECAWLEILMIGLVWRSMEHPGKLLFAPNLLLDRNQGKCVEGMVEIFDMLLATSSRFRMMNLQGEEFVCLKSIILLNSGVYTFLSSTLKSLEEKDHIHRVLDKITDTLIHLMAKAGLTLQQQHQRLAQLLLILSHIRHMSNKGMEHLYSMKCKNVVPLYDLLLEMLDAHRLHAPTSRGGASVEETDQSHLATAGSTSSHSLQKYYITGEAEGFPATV
Chain of Androgen receptor (Homo sapiens) (P10275 whole entry, looked up): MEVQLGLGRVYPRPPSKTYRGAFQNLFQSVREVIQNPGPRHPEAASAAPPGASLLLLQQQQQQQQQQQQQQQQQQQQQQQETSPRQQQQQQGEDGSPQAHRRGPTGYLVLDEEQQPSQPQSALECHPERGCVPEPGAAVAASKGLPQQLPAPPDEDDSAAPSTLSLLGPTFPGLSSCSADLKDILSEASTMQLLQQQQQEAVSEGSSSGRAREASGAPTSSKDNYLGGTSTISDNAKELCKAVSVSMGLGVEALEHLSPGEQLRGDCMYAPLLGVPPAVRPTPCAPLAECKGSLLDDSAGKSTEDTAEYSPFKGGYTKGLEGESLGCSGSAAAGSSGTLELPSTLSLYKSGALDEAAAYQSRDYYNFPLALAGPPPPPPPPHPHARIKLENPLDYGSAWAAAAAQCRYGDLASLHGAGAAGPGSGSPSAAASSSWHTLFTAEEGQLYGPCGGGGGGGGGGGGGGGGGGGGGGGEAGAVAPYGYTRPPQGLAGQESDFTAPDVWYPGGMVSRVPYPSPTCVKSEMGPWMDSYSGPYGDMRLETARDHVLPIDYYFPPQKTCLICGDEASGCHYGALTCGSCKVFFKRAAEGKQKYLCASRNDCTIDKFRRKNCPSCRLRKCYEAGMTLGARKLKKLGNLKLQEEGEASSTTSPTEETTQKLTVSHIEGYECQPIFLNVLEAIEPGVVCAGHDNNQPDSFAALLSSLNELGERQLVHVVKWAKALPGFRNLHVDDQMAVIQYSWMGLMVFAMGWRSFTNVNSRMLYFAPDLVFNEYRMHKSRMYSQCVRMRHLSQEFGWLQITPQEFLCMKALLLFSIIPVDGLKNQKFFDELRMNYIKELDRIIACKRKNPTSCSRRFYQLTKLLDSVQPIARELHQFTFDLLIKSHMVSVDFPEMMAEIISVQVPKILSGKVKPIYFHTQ

Regarding `Cn1cc(C2=C(c3cn(C4CCN(Cc5ccccn5)CC4)c4ccccc34)C(=O)NC2=O)c2ccccc21`, the Potency result in test [1], in [2], in test [3], in test [4], in [5] and in test [6] was “inactive” throughout. The Potency result in test [7], in [8] and in test [10] was “inactive” each time. Moreover, the outcome in [9] was inactive.

For `O=C1c2ccccc2C(=O)C1C(=O)C(c1ccccc1)c1ccc(Cl)cc1` (configuration not stated), the Potency in test [1] was 19.5 µM (active); in test [2], 27.3 µM (active); in test [3], 27.3 µM (active); in [4] it was 21.7 µM (active); in test [5], 13.8 µM (active); in test [13], 15.4 µM (active). Also, the Potency in test [7] was 27.3 µM (active); in test [14], 5.49 µM [inconclusive] (active); in test [10], 43.6 µM (active); in test [17], 54.5 µM (active). The Potency result in test [11], in [12], in [15] and in test [16] was “inactive” throughout. For the same molecule, in test [9], the molecule was called inactive.

As for `CCCCCCCCCCCCCCCC[n+]1ccccc1`, the Potency in [1] was 25.7 µM (active) and 30.9 µM (active) and 34.2 µM (active); in [2] it was 427 nM (active) [middle of 4 runs]; in test [3], 380 nM (active) [middle of 4 runs]; in test [4], 386 nM (active) [middle of 4 runs]; in [5], 19.2 µM (active) [middle of 4 runs]; in test [6], 27.3 µM (active) [middle of 4 runs]. Besides, the Potency in [7] was 16.8 µM (active) [middle of 4 runs]; in test [10], 22.9 µM (active) and 24.5 µM (active) and 43 µM (active); in test [18], 21.1 µM (active) and 18 µM (active) and 15.4 µM (active); in [17], 7.7 µM (active) [middle of 4 runs]; in test [19], 32 µM (active) and 54.5 µM (active) and 60.3 µM (active). Further, the Potency result in test [15] is “inactive”.

For the molecule `CCOC(=O)CC(=O)CCl`, the Potency result in test [1], in test [5], in test [12], in [6], in test [13] and in test [10] was “inactive” each time. Moreover, the Potency result in test [15], in [16] and in test [20] was “inactive” each time. For the same molecule, the Potency in test [2] was 61.1 µM (active); in test [3], 19.3 µM (active); in [4], 24.3 µM (active); in [7], 61.1 µM (active); in test [8], 61.1 µM (active); in test [17] it was 30.6 µM (active). Also, the Potency in [19] is 30.6 µM (active). Besides, the result in [9] was inactive.

As for `CCCCCCCCCCCCCCCCCCn1cc[n+](C)c1`, the Potency in test [1] was 24.4 µM (active); in test [2] it was 1.21 µM (active); in test [3], 0.963 µM (active); in test [4], 2.16 µM (active); in [5] it was 13.7 µM (active); in [13], 7.65 µM (active). Further, the Potency is 12.1 µM (active) in test [7]; 5.42 µM (active) in test [8]; 9.72 µM [inconclusive] (active) in test [14]; 38.7 µM (active) in test [10]; 30.5 µM (active) in test [20]; 3.83 µM (active) in test [17]. In test [19], the Potency was 21.6 µM (active). Besides, the Potency entry in test [12] and in test [15] was “inactive” throughout.

Consider `ClC(Cl)=C(c1ccc(Cl)cc1)c1ccc(Cl)cc1`, for which the Potency result in test [1], in test [2], in [3], in test [4], in test [5] and in test [6] was “inactive” each time. The Potency entry in test [14], in test [10], in test [15], in test [18], in test [20] and in test [17] was “inactive” in each case. Also, the Potency result in [19] is “inactive”. Besides, the Potency in [7] is 62.6 µM (active) and 30.6 µM (active); in test [8] it was 55.8 µM (active) and 30.6 µM (active). In addition, the call in test [9] was inactive.

Take `CCCOCC(=Nc1ccc(Cl)cc1C(F)(F)F)n1ccnc1`: the Potency in test [1] is 15.5 µM (active); in [2], 4.32 µM (active); in test [3] it was 4.32 µM (active); in test [4], 4.32 µM (active); in test [5], 12.3 µM (active); in test [6] it was 61.1 µM (active). The Potency is 7.69 µM (active) in test [7], 7.69 µM (active) in test [8], 0.0153 µM (active) in [17] and 12.2 µM (active) in test [19].

On to `CCC[CH2][Sn]([CH2]CCC)([CH2]CCC)[O]C(=O)c1ccccc1`, for which the Potency is 1.55 µM (active) in test [1]; 0.243 µM (active) in test [2]; 0.154 µM (active) in test [3]; 0.193 µM (active) in test [4]; 0.692 µM (active) in test [5]; 1.93 µM (active) in [6]. In addition, the Potency in test [7] was 1.22 µM (active); in test [14] it was 9.77 µM [cytotoxic] (active); in [10], 1.74 µM (active); in test [18] it was 344 nM (active); in test [20], 1.72 µM (active); in [17], 2.17 µM (active). Moreover, the Potency in [19] was 1.54 µM (active).

In the case of `CN(C)CCc1c[nH]c2ccc(O)cc12`, the Potency result in test [1], in test [2], in test [3], in test [4], in test [5] and in [11] was “inactive” throughout. Further, the Potency entry in [12], in test [6], in [13], in test [7], in [8] and in test [20] was “inactive” each time. Also, the Potency entry in [17] and in test [19] was “inactive” in each case. Also, in test [9], the molecule was called inactive.

Consider `Clc1ccc(C(Cl)(Cl)Cl)c(Cl)c1`, for which the Potency entry in [1], in test [2], in test [3], in test [4], in test [5] and in test [6] was “inactive” in each case. Moreover, the Potency result in test [7], in [8], in test [10], in test [20] and in [19] was “inactive” throughout. In addition, the molecule was called inactive in test [9].

`CC(C)[C@H](C(=O)O[C@H](C#N)c1cccc(Oc2ccccc2)c1)c1ccc(Cl)cc1`: the Potency result in test [1], in test [5], in test [6], in test [7], in test [10] and in [20] was “inactive” each time. In addition, the Potency result in test [17] and in test [19] was “inactive” each time. Further, the Potency was 43.2 µM (active) in test [2], 43.2 µM (active) in [3] and 30.6 µM (active) in test [4]. In test [9], the molecule was called inactive.

As for `C[C@@H]1CC[C@@]2(OC1)O[C@H]1[C@@H](O)[C@H]3[C@@H]4CC[C@H]5C[C@@H](O[C@@H]6O[C@H](CO)[C@H](O[C@@H]7O[C@H](CO)[C@@H](O)[C@H](O[C@@H]8OC[C@@H](O)[C@H](O)[C@H]8O)[C@H]7O[C@@H]7O[C@H](CO)[C@@H](O)[C@H](O[C@@H]8O[C@H](CO)[C@@H](O)[C@H](O)[C@H]8O)[C@H]7O)[C@H](O)[C@H]6O)[C@H](O)C[C@]5(C)[C@H]4CC[C@]3(C)[C@H]1[C@@H]2C`, the Potency is 16.4 µM (active) in test [1]; 16.3 µM (active) in test [2]; 4.09 µM (active) in test [3]; 2.05 µM (active) in test [4]; 2.32 µM (active) in test [5]; 25.8 µM (active) in test [6]. Further, the Potency in [13] was 8.17 µM (active); in test [7] it was 2.05 µM (active); in test [10], 10.4 µM (active); in test [15], 41.3 µM [inconclusive] (active); in test [20], 64.9 µM (active); in [17] it was 9.16 µM (active). In test [19], the Potency was 2.9 µM (active). Moreover, in test [12], the Potency entry was “inactive”. For the same molecule, in test [9], the call was inactive.
